PD-1 reverse act = reversal of PD-1 mediated T-cell inhibition. primary human CD4 T cells, PD-L1 beads, CellTiter-Glo 96 h. 29,000 tested, under 10 active. activation, % (test concentration not listed). AID 2316; call rule not given here;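 also: 0% = median vehicle wells and 100% = positive control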
NOMO-1 viab = STK33 inhibitor candidate reducing NOMO-1 cell viability; NOMO-1 AML viability, CellTiter-Glo luminescence, 72 h; inhibition, % (no concentration beside the values); hit rate 7.5% among 37,000; in the data active = inhibition above about 80%; inconclusive = no clear call, values can overlap the other calls
STK33 kin inh = inhibitors of human STK33 kinase; ADP-Glo luminescence, MBP substrate; inhibition, % at 12.5 µM; hit rate 0.44% among 27,000; AID 2322; in the data active = inhibition above about 20%; inconclusive = no clear call, values can overlap the other calls
Target sequence (Q9BYT3 whole entry, looked up): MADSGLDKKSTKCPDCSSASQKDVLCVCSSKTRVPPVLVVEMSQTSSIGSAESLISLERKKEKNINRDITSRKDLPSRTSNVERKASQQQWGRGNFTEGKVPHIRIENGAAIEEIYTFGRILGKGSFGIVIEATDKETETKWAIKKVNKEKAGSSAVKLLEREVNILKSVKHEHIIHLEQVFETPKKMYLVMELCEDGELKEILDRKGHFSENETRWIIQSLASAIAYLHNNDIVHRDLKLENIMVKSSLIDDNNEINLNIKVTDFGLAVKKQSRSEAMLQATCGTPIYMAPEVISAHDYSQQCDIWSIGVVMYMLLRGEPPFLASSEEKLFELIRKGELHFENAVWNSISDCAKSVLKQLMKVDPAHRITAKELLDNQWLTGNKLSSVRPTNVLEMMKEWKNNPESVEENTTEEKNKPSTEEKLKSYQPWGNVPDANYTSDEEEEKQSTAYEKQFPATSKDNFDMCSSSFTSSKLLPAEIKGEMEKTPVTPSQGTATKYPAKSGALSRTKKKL
* marks the source's active call; other numbers are inactive results; ? = inconclusive; . = not tested or not shown. This excerpt belongs to a sample that is enriched for hits.

SMILES | PD-1 reverse act | NOMO-1 viab | STK33 kin inh
OC[C@H]1O[C@@H](n2cnc3c(NCc4ccco4)ncnc32)[C@H](O)[C@@H]1O | . | 108* | -1
C[C@H](CO)N1C[C@H](C)[C@@H](CN(C)Cc2ccc3c(c2)OCO3)Oc2ccc(NC(=O)Nc3ccc(C(F)(F)F)cc3)cc2C1=O | 0 | 11 | .
O=c1c(O[C@@H]2OC[C@H](O)[C@H](O)[C@H]2O)c(-c2ccc(O)c(O)c2)oc2cc(O)cc(O)c12 | 0 | 10 | 8
CN(C)/C=C/C(=O)c1sc(SCc2ccc(Cl)cc2)c2c1CC(C)(C)CC2=O | -1 | 113* | .
C[C@H](CO)N1C[C@H](C)[C@H](CN(C)Cc2ccc3c(c2)OCO3)Oc2ccc(NS(=O)(=O)c3ccc(F)cc3)cc2C1=O | -1 | 112* | .
COc1ccc(S(=O)(=O)Nc2ccc3c(c2)C(=O)N([C@@H](C)CO)C[C@@H](C)[C@H](CN(C)Cc2ccc(Cl)c(Cl)c2)O3)cc1 | 1 | 118* | -1
COc1ccc(NC(=O)Nc2ccc3c(c2)C(=O)N([C@@H](C)CO)C[C@@H](C)[C@H](CN(C)Cc2ccc(Oc4ccccc4)cc2)O3)cc1 | . | -4 | .
Cc1nc(SCC(=O)Nc2ccc(Oc3ccccc3)cc2)n[nH]1 | 2 | 24 | -1
COc1ccc(OC)c(NC(=O)CSc2nnc(C)s2)c1 | 2 | -2 | 0
COc1ccc(NC(=O)Nc2ccc3c(c2)CC(=O)N([C@@H](C)CO)C[C@H](C)[C@H](CN(C)Cc2ccc(C(=O)Nc4ccccc4N)cc2)O3)cc1 | -2 | 126* | .
Cc1ccc(C)c(OC(=O)CS(=O)c2ccccc2[N+](=O)[O-])c1 (stereo unspecified) | -2 | 120* | -4
CC12CC3(C)CC(C)(C1)CC(CN=Cc1ccc(O)cc1)(C2)C3 | -2 | 112* | .
C[C@@H]1CN([C@@H](C)CO)C(=O)c2cccc(NC(=O)c3ccc(-c4nccs4)cc3)c2O[C@@H]1CN(C)Cc1ccc(C(=O)Nc2ccccc2N)cc1 | -5 | 141* | .
COc1ccc(C)cc1S(=O)(=O)N(C)CC(=O)Nc1ccc(F)c(Cl)c1 | 1 | 15 | -2
S=C(NCc1ccccc1Cl)NC12CC3CC(CC(C3)C1)C2 | -9 | 115* | 4
OCCCNc1ncnc2oc(-c3ccccc3)c(-c3ccccc3)c12 | . | 40 | 32*
O=S(=O)(CCSc1ccccn1)c1nc2ccccc2s1 | . | 108* | -2
CCC(C)/C=C(C)/C=C/C1=CC2=C(Cl)C(=O)C(C)(OC(C)=O)C(=O)C2=CN1CCCC(=O)O (stereo unspecified) | 0 | 101* | -1
COc1cc(C)c2c(c1)CCC1C2CCC2(C)C(O)CCC12 (stereo unspecified) | -1 | 91* | .
O=C1c2ccccc2C(=O)N1CCc1nc2ccccc2c(=O)n1-c1nc2ccccc2s1 | 0 | 15 | 0
COc1ccc(-c2oc3c(OC)c(OC)c(OC)c(O)c3c(=O)c2OC)cc1OC | -4 | 107* | 7
C[C@H](CO)N1C[C@H](C)[C@H](CN(C)Cc2ccccc2)Oc2ccc(NC(=O)Nc3ccc(C(F)(F)F)cc3)cc2CC1=O | 0 | ? | 0
C[C@@H]1CCCCO[C@@H](CN(C)Cc2ccc(C(F)(F)F)cc2)[C@@H](C)CN([C@H](C)CO)C(=O)c2cc(NC(=O)Cc3ccccc3)ccc2O1 | -4 | 106* | 8
CC1OC(O[C@H]2CC[C@@]3(C)C(CC[C@]4(C)C3CC=C3C5CC(C)(C)CC[C@]5(C(=O)OC5OC(CO)C(OC6OC(CO)C(O)C(O)C6O)C(O)C5O)CC[C@]34C)C2(C)C)C(O)C(O)C1OC1OCC(O)(COC2OCC(O)C(OC3OCC(OC4OCC(O)(CO)C4O)C(O)C3O)C2O)C1O (stereo partly specified) | 0 | 14 | -4
O=C(CSc1nc(Nc2ccccc2)nc(N2CCOCC2)n1)Nc1ccccc1Cl | 1 | 13 | 4
SMILES | PD-1 reverse act | NOMO-1 viab | STK33 kin inh
CC(C)(C)c1ccc(S(=O)(=O)CCSc2nc3ccccc3o2)cc1 | . | 18 | -1
N#CC(=C1SCCCS1)S(=O)(=O)c1cccs1 | 1 | 23 | .
COC(=O)c1cc(NC(=O)C(C)N(c2ccc(C)cc2)S(C)(=O)=O)ccc1Cl (stereo unspecified) | -2 | 38 | 0
CCC(Sc1nnnn1-c1ccccc1)C(=O)Nc1sc2c(c1C#N)CCCC2 (stereo unspecified) | 0 | 4 | .
Cc1c(C)c(C)c(S(=O)(=O)N=C(N)N)c(C)c1C | 0 | -19 | .
c1ccc(-c2nc3ccc(Cc4ccc5nc(-c6ccccn6)c(-c6ccccn6)nc5c4)cc3nc2-c2ccccn2)nc1 | 1 | -18 | 9
COc1ccc(OC)c(NS(=O)(=O)c2cc(OC)ccc2OC)c1 | -1 | 16 | 0
C[C@@H]1CN([C@@H](C)CO)C(=O)c2cc(NC(=O)Nc3ccc(F)cc3)ccc2O[C@@H]1CN(C)Cc1ccc(C(=O)Nc2ccccc2N)cc1 | -1 | ? | .
COc1ccc(NC(=O)Nc2cccc3c2O[C@@H](CN(C)Cc2ccc(C(=O)Nc4ccccc4N)cc2)[C@H](C)CN([C@@H](C)CO)C3=O)cc1 | 0 | 126* | .
CCOC(=O)c1c(NC(=O)c2ccccc2N(C)S(C)(=O)=O)sc2c1CCCC2 | -1 | 35 | -1
COc1ccc(CNCc2cccc(OC)c2)cc1 | 0 | -9 | .
C[C@@H]1O[C@@H](O[C@@H]2CC[C@@]3(C)C(CC[C@]4(C)C3CC=C3[C@@H]5CC(C)(C)CC[C@]5(C(=O)O[C@@H]5O[C@H](CO)[C@@H](O)[C@H](O)[C@H]5O)CC[C@]34C)[C@]2(C)CO)[C@H](O)[C@H](O[C@@H]2OC[C@@H](O)[C@H](O)[C@H]2O)[C@H]1O (stereo partly specified) | 1 | 10 | -1
COc1ccc(Cl)cc1NC(=S)NCCCn1nc(C)c(Br)c1C | -3 | 1 | 1
CCOC(=O)[C@H](CCc1ccccc1)N[C@H](C)C(=O)N1C2CCCCC2C[C@H]1C(=O)O (stereo partly specified) | . | -22 | 0
COc1ccccc1CC(=O)Nc1ccc(-c2noc(-c3ccc(OC)c(OC)c3)n2)cc1 | 0 | 44 | 3
C(=C\c1ccccc1)/CSc1nc2ccccc2[nH]1 | -3 | 41 | 1
CCc1cc2c3c(c(=O)oc2cc1OCc1cc(C(=O)O)oc1C)CCCC3 | 0 | 13 | 2
COc1ccc(S(=O)(=O)N(C)C[C@@H]2Oc3c(NC(=O)Nc4ccc(C(F)(F)F)cc4)cccc3C(=O)N([C@@H](C)CO)C[C@@H]2C)cc1 | -1 | 93* | .
O=c1cc(NCc2ccccc2)[nH]nc1-c1ccccc1 | 0 | -10 | .
C[C@@H]1CN([C@@H](C)CO)C(=O)c2cccc(NC(=O)C3CCCCC3)c2O[C@H]1CN(C)Cc1ccc(Oc2ccccc2)cc1 | -5 | 120* | .
C[C@@H]1CCCCO[C@H](CN(C)CC2CCCCC2)[C@@H](C)CN([C@H](C)CO)C(=O)c2cc(NC(=O)c3ccncc3)ccc2O1 | -2 | 18 | -1
Cc1ccc(NC(=O)CSc2nnnn2C)c(C)c1 | . | 6 | 4
